# Reference: the supplement of paper PMC4466140
# Assays:
# Assay in all cases: SPOT peptide array binding signal intensity (averaged, normalized) (arbitrary units (background-subtracted, floor 0; scale differs between SH3 domains)); higher = stronger binding of the SH3 domain to the peptide
# AgAbp1 = biological target: AgAbp1
# How it was run: (§1)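 Cellulose membranes carried synthetic 15-mer peptides with cysteines swapped for serines. These were incubated overnight at 4°C with 10 μg/ml of GST-fused SH3 domains from four yeast species in TBS-based blocking buffer. Binding signal, detected with anti-GST antibody and quantified in Genespotter, is the normalized, background-subtracted spot intensity averaged over replicates, in arbitrary units specific to each domain.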
# AgBbc1 = biological target: AgBbc1
# How it was run: as §1
# AgBem1-D1 = biological target: AgBem1-D1
# How it was run: as §1
# AgBzz1-D1 = biological target: AgBzz1-D1
# How it was run: as §1
# AgBzz1-D2 = biological target: AgBzz1-D2
# How it was run: as §1
# AgCyk3 = biological target: AgCyk3
# How it was run: as §1
# AgFus1 = biological target: AgFus1
# How it was run: as §1
# AgHof1 = biological target: AgHof1
# How it was run: as §1
# AgHse1 = biological target: AgHse1
# How it was run: as §1
# AgLsb1 = biological target: AgLsb1
# How it was run: as §1
# AgLsb4 = biological target: AgLsb4
# How it was run: as §1
# AgMyo5 = biological target: AgMyo5
# How it was run: as §1
# AgNbp2 = biological target: AgNbp2
# How it was run: as §1
# AgRvs167 = biological target: AgRvs167
# How it was run: as §1
# AgSho1 = biological target: AgSho1
# How it was run: as §1
# AgSla1-D1-D2 = biological target: AgSla1-D1-D2
# How it was run: as §1
# AgSla1-D3 = biological target: AgSla1-D3
# How it was run: as §1
# CaAbp1-D1 = biological target: CaAbp1-D1
# How it was run: as §1
# CaAbp1-D2 = biological target: CaAbp1-D2
# How it was run: as §1
# CaBbc1 = biological target: CaBbc1
# How it was run: as §1
# CaBem1-D1 = biological target: CaBem1-D1
# How it was run: as §1
# CaBzz1-D1 = biological target: CaBzz1-D1
# How it was run: as §1
# CaBzz1-D2 = biological target: CaBzz1-D2
# How it was run: as §1
# CaCyk3 = biological target: CaCyk3
# How it was run: as §1
# CaFus1 = biological target: CaFus1
# How it was run: as §1
# CaHof1 = biological target: CaHof1
# How it was run: as §1
# CaHse1 = biological target: CaHse1
# How it was run: as §1
# CaLsb1 = biological target: CaLsb1
# How it was run: as §1
# CaLsb4 = biological target: CaLsb4
# How it was run: as §1
# CaMyo5 = biological target: CaMyo5
# How it was run: as §1
# CaNbp2 = biological target: CaNbp2
# How it was run: as §1
# CaRvs167 = biological target: CaRvs167
# How it was run: as §1
# CaRvs167-3 = biological target: CaRvs167-3
# How it was run: as §1
# CaSho1 = biological target: CaSho1
# How it was run: as §1
# CaSla1-D1-D2 = biological target: CaSla1-D1-D2
# How it was run: as §1
# CaSla1-D3 = biological target: CaSla1-D3
# How it was run: as §1
# ScAbp1 = biological target: ScAbp1
# How it was run: as §1
# ScBbc1 = biological target: ScBbc1
# How it was run: as §1
# ScBem1-D1 = biological target: ScBem1-D1
# How it was run: as §1
# ScBzz1-D1 = biological target: ScBzz1-D1
# How it was run: as §1
# ScBzz1-D2 = biological target: ScBzz1-D2
# How it was run: as §1
# ScCyk3 = biological target: ScCyk3
# How it was run: as §1
# ScFus1 = biological target: ScFus1
# How it was run: as §1
# ScHof1 = biological target: ScHof1
# How it was run: as §1
# ScHse1 = biological target: ScHse1
# How it was run: as §1
# ScLsb1 = biological target: ScLsb1
# How it was run: as §1
# ScLsb2 = biological target: ScLsb2
# How it was run: as §1
# ScLsb3 = biological target: ScLsb3
# How it was run: as §1
# ScLsb4 = biological target: ScLsb4
# How it was run: as §1
# ScMyo3 = biological target: ScMyo3
# How it was run: as §1
# ScMyo5 = biological target: ScMyo5
# How it was run: as §1
# ScNbp2 = biological target: ScNbp2
# How it was run: as §1
# ScPex13 = biological target: ScPex13
# How it was run: as §1
# ScRvs167 = biological target: ScRvs167
# How it was run: as §1
# ScSho1 = biological target: ScSho1
# How it was run: as §1
# ScSla1-D1-D2 = biological target: ScSla1-D1-D2
# How it was run: as §1
# ScSla1-D3 = biological target: ScSla1-D3
# How it was run: as §1
# SpAbp1-D1 = biological target: SpAbp1-D1
# How it was run: as §1
# SpBbc1 = biological target: SpBbc1
# How it was run: as §1
# SpBzz1-D1 = biological target: SpBzz1-D1
# How it was run: as §1
# SpBzz1-D2 = biological target: SpBzz1-D2
# How it was run: as §1
# SpCyk3 = biological target: SpCyk3
# How it was run: as §1
# SpHof1 = biological target: SpHof1
# How it was run: as §1
# SpHof1-2 = biological target: SpHof1-2
# How it was run: as §1
# SpHof1-3 = biological target: SpHof1-3
# How it was run: as §1
# SpHse1 = biological target: SpHse1
# How it was run: as §1
# SpLsb1 = biological target: SpLsb1
# How it was run: as §1
# SpLsb4 = biological target: SpLsb4
# How it was run: as §1
# SpMyo1 = biological target: SpMyo1
# How it was run: as §1
# SpNbp2 = biological target: SpNbp2
# How it was run: as §1
# SpPex13 = biological target: SpPex13
# How it was run: as §1
# SpRvs167 = biological target: SpRvs167
# How it was run: as §1
# SpSla1-D1-D2 = biological target: SpSla1-D1-D2
# How it was run: as §1
# SpSla1-D3 = biological target: SpSla1-D3
# How it was run: as §1
binder,measurement,setting,value
DTFLPPPPPPPSNFE,SPOT peptide array binding signal intensity,AgAbp1,2
same,SPOT peptide array binding signal intensity,AgBbc1,≤ 0
same,SPOT peptide array binding signal intensity,AgBem1-D1,≤ 0
same,SPOT peptide array binding signal intensity,AgBzz1-D1,≤ 0
same,SPOT peptide array binding signal intensity,AgBzz1-D2,≤ 0
same,SPOT peptide array binding signal intensity,AgCyk3,1
same,SPOT peptide array binding signal intensity,AgFus1,≤ 0
same,SPOT peptide array binding signal intensity,AgHof1,23.5
same,SPOT peptide array binding signal intensity,AgHse1,4.5
same,SPOT peptide array binding signal intensity,AgLsb1,≤ 0
same,SPOT peptide array binding signal intensity,AgLsb4,≤ 0
same,SPOT peptide array binding signal intensity,AgMyo5,1100
same,SPOT peptide array binding signal intensity,AgNbp2,≤ 0
same,SPOT peptide array binding signal intensity,AgRvs167,1.33
same,SPOT peptide array binding signal intensity,AgSho1,≤ 0
same,SPOT peptide array binding signal intensity,AgSla1-D1-D2,≤ 0
same,SPOT peptide array binding signal intensity,AgSla1-D3,0.5
same,SPOT peptide array binding signal intensity,CaAbp1-D1,≤ 0
same,SPOT peptide array binding signal intensity,CaAbp1-D2,≤ 0
same,SPOT peptide array binding signal intensity,CaBbc1,≤ 0
same,SPOT peptide array binding signal intensity,CaBem1-D1,≤ 0
same,SPOT peptide array binding signal intensity,CaBzz1-D1,108
same,SPOT peptide array binding signal intensity,CaBzz1-D2,11.8
same,SPOT peptide array binding signal intensity,CaCyk3,≤ 0
same,SPOT peptide array binding signal intensity,CaFus1,≤ 0
same,SPOT peptide array binding signal intensity,CaHof1,≤ 0
same,SPOT peptide array binding signal intensity,CaHse1,3.25
same,SPOT peptide array binding signal intensity,CaLsb1,≤ 0
same,SPOT peptide array binding signal intensity,CaLsb4,≤ 0
same,SPOT peptide array binding signal intensity,CaMyo5,11.5
same,SPOT peptide array binding signal intensity,CaNbp2,≤ 0
same,SPOT peptide array binding signal intensity,CaRvs167,0.5
same,SPOT peptide array binding signal intensity,CaRvs167-3,≤ 0
same,SPOT peptide array binding signal intensity,CaSho1,12
same,SPOT peptide array binding signal intensity,CaSla1-D1-D2,≤ 0
same,SPOT peptide array binding signal intensity,CaSla1-D3,≤ 0
same,SPOT peptide array binding signal intensity,ScAbp1,≤ 0
same,SPOT peptide array binding signal intensity,ScBbc1,≤ 0
same,SPOT peptide array binding signal intensity,ScBem1-D1,≤ 0
same,SPOT peptide array binding signal intensity,ScBzz1-D1,2.5
same,SPOT peptide array binding signal intensity,ScBzz1-D2,≤ 0
same,SPOT peptide array binding signal intensity,ScCyk3,≤ 0
same,SPOT peptide array binding signal intensity,ScFus1,≤ 0
same,SPOT peptide array binding signal intensity,ScHof1,25.5
same,SPOT peptide array binding signal intensity,ScHse1,≤ 0
same,SPOT peptide array binding signal intensity,ScLsb1,≤ 0
same,SPOT peptide array binding signal intensity,ScLsb2,≤ 0
same,SPOT peptide array binding signal intensity,ScLsb3,≤ 0
same,SPOT peptide array binding signal intensity,ScLsb4,≤ 0
same,SPOT peptide array binding signal intensity,ScMyo3,2140
same,SPOT peptide array binding signal intensity,ScMyo5,1690
same,SPOT peptide array binding signal intensity,ScNbp2,≤ 0
same,SPOT peptide array binding signal intensity,ScPex13,140
same,SPOT peptide array binding signal intensity,ScRvs167,1
same,SPOT peptide array binding signal intensity,ScSho1,≤ 0
same,SPOT peptide array binding signal intensity,ScSla1-D1-D2,≤ 0
same,SPOT peptide array binding signal intensity,ScSla1-D3,≤ 0
same,SPOT peptide array binding signal intensity,SpAbp1-D1,≤ 0
same,SPOT peptide array binding signal intensity,SpBbc1,≤ 0
same,SPOT peptide array binding signal intensity,SpBzz1-D1,1360
same,SPOT peptide array binding signal intensity,SpBzz1-D2,6.5
same,SPOT peptide array binding signal intensity,SpCyk3,≤ 0
same,SPOT peptide array binding signal intensity,SpHof1,≤ 0
same,SPOT peptide array binding signal intensity,SpHof1-2,6.75
same,SPOT peptide array binding signal intensity,SpHof1-3,≤ 0
same,SPOT peptide array binding signal intensity,SpHse1,12.5
same,SPOT peptide array binding signal intensity,SpLsb1,≤ 0
same,SPOT peptide array binding signal intensity,SpLsb4,≤ 0
same,SPOT peptide array binding signal intensity,SpMyo1,1100
same,SPOT peptide array binding signal intensity,SpNbp2,≤ 0
same,SPOT peptide array binding signal intensity,SpPex13,≤ 0
same,SPOT peptide array binding signal intensity,SpRvs167,2
same,SPOT peptide array binding signal intensity,SpSla1-D1-D2,≤ 0
same,SPOT peptide array binding signal intensity,SpSla1-D3,≤ 0
DAPASKPSVPPRNYF,SPOT peptide array binding signal intensity,SpBzz1-D2,0.5
same,SPOT peptide array binding signal intensity,SpCyk3,≤ 0
same,SPOT peptide array binding signal intensity,SpHof1,1
same,SPOT peptide array binding signal intensity,SpHof1-2,2
same,SPOT peptide array binding signal intensity,SpHof1-3,11
same,SPOT peptide array binding signal intensity,SpHse1,≤ 0
same,SPOT peptide array binding signal intensity,SpLsb1,756
same,SPOT peptide array binding signal intensity,SpLsb4,3340
same,SPOT peptide array binding signal intensity,SpMyo1,2
same,SPOT peptide array binding signal intensity,SpNbp2,3
same,SPOT peptide array binding signal intensity,SpPex13,≤ 0
same,SPOT peptide array binding signal intensity,SpRvs167,802
same,SPOT peptide array binding signal intensity,SpSla1-D1-D2,≤ 0
same,SPOT peptide array binding signal intensity,SpSla1-D3,≤ 0
